Mcl1-Noxa inh = Mcl-1/Noxa interaction inhibition; Q07820; TR-FRET Mcl-1/Noxa peptide binding, 2 h; inhibition, % at 21.7 µM; 1.5% of 220,000 active; AID 1022;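 active means compounds that cut the protein-peptide binding signal by more than 50% relative to plate controls in a single-dose test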;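 further: His-tagged Mcl-1 with rhodamine Noxa BH3 peptide and terbium anti-His antibody; 0% = Mcl-1 plus Noxa peptide wells and 100% = peptide-only wells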
Bim-Mcl-1 = disrupts Bim peptide binding to human Mcl-1. Bead-based flow cytometry, Bim peptide-Mcl-1 binding. 0.1% of 190,000 active. inhibition, % at 10 µM; in the data active means inhibition above about 40%;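 further: 0% = no compound tracer wells and 100% = peptide blocker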
14-3-3 Bad inh = disrupts binding of bovine 14-3-3 zeta to phospho-Bad peptide | 0.71% of 220,000 active | AID 781 | P63103 | inhibition, % at 21.7 µM | TR-FRET 14-3-3zeta/Dy647-pBad peptide displacement, 1 h;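 active means inhibition above about 70%, limit read from the data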;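 further: 0% = full 14-3-3 plus peptide FRET controls and 100% = background without 14-3-3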
NCF1 inh = p47phox (human) inhibition; P14598; p47phox/p22phox peptide binding, fluorescence polarization, 2 h; inhibition, % at 24.7 µM; 0.53% of 220,000 active; AID 1274;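 active means inhibition above about 30%, limit read from the data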;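 further: 0% = p47phox with labelled peptide and 100% = labelled peptide alone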
Target sequence (P14598 whole entry, looked up): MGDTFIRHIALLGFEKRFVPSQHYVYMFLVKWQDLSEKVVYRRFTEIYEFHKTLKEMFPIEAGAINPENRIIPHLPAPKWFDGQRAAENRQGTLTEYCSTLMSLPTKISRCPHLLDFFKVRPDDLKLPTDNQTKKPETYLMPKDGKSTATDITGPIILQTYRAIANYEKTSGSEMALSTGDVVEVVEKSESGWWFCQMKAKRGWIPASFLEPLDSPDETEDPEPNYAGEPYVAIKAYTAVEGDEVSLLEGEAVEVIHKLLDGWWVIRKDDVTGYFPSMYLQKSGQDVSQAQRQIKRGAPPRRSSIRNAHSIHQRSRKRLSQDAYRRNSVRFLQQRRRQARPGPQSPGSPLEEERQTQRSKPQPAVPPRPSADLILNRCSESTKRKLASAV
Mcl1 Bid PPI = disrupts binding of human Mcl-1 to Bid peptide; Q07820; TR-FRET Mcl-1/Bid-Dy647 peptide binding, 1536-well; inhibition, % at 21.7 µM; 0.97% of 220,000 active; AID 1021;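 active means compounds that cut the binding signal by more than half at the single screening dose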;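 further: His-tagged Mcl-1 with europium anti-His antibody binding Bid BH3 peptide; 0% = Mcl-1 plus peptide wells and 100% = peptide-only wells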
Numbers without * were called inactive; . = not tested or not shown; + = active, no number; [ ] = dose if it differs, or a comment. An excerpt weighted towards active compounds, which were near 3.1% of everything screened.

SMILES	Mcl1-Noxa inh	Bim-Mcl-1	14-3-3 Bad inh	NCF1 inh	Mcl1 Bid PPI
CCc1c(C)[nH]c2ccc(OC)cc2c1=S	74*	-5	-6	2	-2
CCOC(=O)C1CCN(c2c(NCCCN3CCN(Cc4ccccc4)CC3)c(=O)c2=O)CC1	16	0	-4	-4	52*
O=C(Oc1cccc2c(=O)[nH]ccc12)c1ccccc1	8	2	78*	-2	-5
CCN(CC)S(=O)(=O)c1cc(NC(=O)CNc2c(C)n(C)n(-c3ccccc3)c2=O)ccc1C	1	0	3	-9	-22
Cc1cccc(/C=C/c2nc3ccccc3c(=O)n2Cc2ccccc2)c1	5	15	2	-8	1
O=S(=O)(c1ccc(Cl)cc1)n1c(Cc2ccccc2)nc2ccccc21	18	-1	-15	-11	-2
COc1cccc(C(=O)N2CCN(Cc3cccc(F)c3)CC2)c1	35	-3	49	-7	40
CN(C)C(=O)c1nc2ccccc2s1	14	-2	1	2	-19
COc1ccc(/C=C2/SC(=O)N(CCC(=O)Nc3ccc(C)cc3)C2=O)cc1OC	3	0	8	-3	2
O=C(N/N=C/c1ccc2c(c1)OCO2)c1ccc2c(c1)OCCO2	-5	-2	-6	-2	2
CCOc1ccc2nc(NC(=O)C3CCCN(S(=O)(=O)c4cccc5nonc45)C3)sc2c1 (stereo not drawn)	45	-6	1	-15	59*
O=C(CN1CCCCC1)Nc1ccc(N2CCCCCC2)cc1	67*	0	43	2	28
Cc1cccc(NC2=C(Cl)C(=O)OC2NC(=O)c2ccccc2)c1 (stereo not drawn)	12	2	-1	-14	-15
Cc1oc2c(O)c(O)ccc2c(=O)c1-c1cnn(-c2ccccc2)c1	56*	0	-10	-5	-54
COc1ccc(-n2nnnc2SCC(=O)NCc2ccco2)cc1OC	23	-2	-4	-2	9
COc1ccc(C2CC(c3ccccc3)Nc3nc(N)nn32)cc1 (stereo not drawn)	-1	0	-14	-5	71*
Cc1noc(NS(=O)(=O)c2ccc(N3Cc4ccccc4C3=O)cc2)c1C	14	-1	+[fluorescence artefact?]	1	-29
COc1cc(NC(=O)c2noc3c2CCC3)c(OC)cc1Cl	63*	-3	-2	-18	-14
Cc1ccc(N=Nc2c(N)[nH]n3c(=O)cc(-c4ccccc4)nc23)cc1	81*	0	11	-4	76*
Oc1cccc(/C=N/Nc2nn3cnnc3c3ccccc23)c1	36	.	-10	-6	-10
Cc1cc(-c2csc(NCc3ccccc3)n2)c(C)n1C	69*	2	98*	18	4
COc1ccc(N2CCC(CNC(=O)Nc3cccc(OC)c3)C2)cc1 (stereo not drawn)	89*	-1	.	-12	-100
COc1ccc(C(=O)/C=C/C(=O)N(CC(=O)NC2CCCCC2)Cc2ccccc2OC)c(O)c1	11	0	5	33*	17
COc1ccc(-c2ocnc2C(=O)N2CCN(C(c3ccccc3)c3ccccc3)CC2)cc1	-4	-5	-8	-9	6
Cc1nc(N)sc1-c1csc(NCc2ccccc2)n1	-12	-2	-8	-28	-19
SMILES	Mcl1-Noxa inh	Bim-Mcl-1	14-3-3 Bad inh	NCF1 inh	Mcl1 Bid PPI
Cc1c(N(C(=O)c2ccccn2)C2(C(=O)NC3CCCC3)CCCCC2)c(=O)n(-c2ccccc2)n1C	1	1	-3	16	-14
N#C/C(=C1/CCCCCN1)c1nc2ccccc2s1	3	-1	-16	-44	98*
Oc1cccc2ccc[n+](CC(O)Cn3c4ccccc4c4ccccc43)c12 (stereo not drawn)	9	-5	11	38*	-49
O=C(CSc1nccn1Cc1ccccc1)NCc1ccccc1	1	3	-10	-8	-43
COCc1cc(CN2CCCC(CNC(=O)c3ccc(F)cc3)C2)ccc1OC (stereo not drawn)	-3	40*	-7	-9	-29
COc1ccccc1NC1=NCC(=O)N1Cc1ccccc1	29	0	28	-3	-4
Cc1ccc(NCc2ccco2)cc1C	15	-2	71*	-2	9
CCSC1=NC2(CCCCC2)Nc2sc3c(c21)CCCC3	20	3	16	7	74*
CC(=O)c1ccc(NC(=S)NC(C)c2ccc(Cl)cc2Cl)cc1 (stereo not drawn)	-1	-1	-5	-28	-20
CC(C)Oc1ccc(C(=O)Nc2ccc(N3CCCC3)cc2)cc1	50	-6	13	34*	-13
CN(C)c1nc2ccccc2c(N)c1-c1ccccc1	28	2	77*	-7	39
CCOc1ccc(Nc2ncnc3c2cnn3Cc2ccccc2)cc1	-12	0	80*	-1	2
CCOC(=O)C1CCCN(Cc2ccccc2F)C1 (stereo not drawn)	33	-11	73*	-3	25
COc1ccc(N(C(=O)CS(=O)CC(=O)Nc2ccc(F)cc2)C(C(=O)NC2CCCCC2)c2cccs2)cc1 (stereo not drawn)	-81	-2	39	16	61*
CCOC(=O)c1nc(C)nc(Sc2n[nH]c(-c3ccccc3)n2)c1C	14	.	-6	0	-20
COc1ccccc1N(C)S(=O)(=O)c1ccc(C(=O)OCC(N)=O)cc1	14	44*	-7	-1	1
COC(=O)c1cccc(OCC(O)Cn2ccnc2)c1 (stereo not drawn)	9	-1	-3	-5	91*
O=C(Nc1ccccc1)NC1(C(=O)NCc2cccs2)CCCCC1	-3	0	-8	-6	1
CN1C(=O)C(CCC(=O)O)NC1=S (stereo not drawn)	-20	.	3	4	-45
O=C1Cc2ccccc2C(c2ccc(Cl)cc2)N1 (stereo not drawn)	-7	.	-2	5	-15
O=C(O)COc1ccccc1/C=N/Nc1ccc(S(=O)(=O)Nc2ccc(Cl)cc2)cc1[N+](=O)[O-]	73*	0	21	-6	23
Cc1ccccc1OCc1nnc(SCC(=O)NCc2ccco2)n1C	8	3	-13	+	-5
Oc1c(C(c2ccc(Cl)cc2)N2CCCC2)cc(Cl)c2cccnc12 (stereo not drawn)	22	-1	5	-5	73*

Source: PubChem (several laboratories)
